# Experimental data as given in PubChem BioAssay (NCATS).
# Results filed as inconclusive are left out. Where a call stands in place of a potency, no number is given. Values without a mark were called inactive. Calls of active or inactive are those of the source. The call rests on the fitted dose curve; in most records, active means well fitted inhibition curve with a large enough effect; inconclusive means small, poorly fitted or top-dose-only effect; inactive means no such curve, though single readings can be large or run the other way.
# Legend:
# [1] = tested on: Zika virus NS2B-NS3 protease (unlinked complex); assay: Primary screen GU Rhodamine qHTS for Zika virus inhibitors: Unlinked NS2B-NS3 protease assay (AID 1347159); further: nearly all actives have a fitted effect of over 60% in size
# Summary of the method: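 Enzyme 25 nM in Tris-HCl pH 8.0 + 0.01% Tween 20; compounds up to 114 microM, 15 min RT dark; + Rhod110 substrate 1.5 microM; read t0 and 15 min; delta fluorescence → % inhibition → 4-parameter Hill fit.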
# [2] = tested on: Zika virus NS2B-NS3 protease (linked construct); assay: Primary screen NINDS Rhodamine qHTS for Zika virus inhibitors (AID 1347160); further: nearly all actives have a fitted effect of over 55% in size
# Summary of the method: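 Enzyme (25 nM, linked NS2B-NS3) was preincubated 15 min with compound in 10 mM Tris-HCl pH 8.0, 0.01% Tween 20. Rhodamine110 substrate (1.5 microM) was then added and fluorescence read at start and after 15 min.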
# Potency means the concentration at half of the fitted maximal effect.
Compound,Potency [1],Potency [2],"activity change, negative = inhibition [1]","activity change, negative = inhibition [2]"
C[C@@H]([C@@H](O)c1ccc(O)cc1)N1CCC(O)(c2ccccc2)CC1,inactive,inactive,–,–
C[C@@H](Oc1cc(-n2cnc3ccc(OC4CCN(C)CC4)cc32)sc1C(N)=O)c1ccccc1C(F)(F)F,inactive,inactive,–,–
Cc1cc(C)cc(C(=O)NOCCCCCC(=O)NO)c1,inactive,inactive,–,–
CC(C)c1nnc(-c2ccc(-c3ccccc3)nc2)n1-c1cccc2nonc12,inactive,inactive,–,–
Nc1nc2c(ncn2[C@@H]2O[C@@H]3COP(=O)(O)O[C@H]3[C@H]2O)c(=O)[nH]1,inactive,inactive,–,–
Cn1c(=O)n(-c2ccc(C(C)(C)C#N)cc2)c2c3cc(C#Cc4cccnc4)ccc3ncc21,inactive,inactive,–,–
CC(=O)OC[C@]12[C@H](OC(C)=O)C(=O)[C@@H]3[C@@H](OC(C)=O)[C@@]14O[C@@]3(C)COC(=O)c1cccnc1[C@@H](C)[C@H](C)C(=O)O[C@@H]([C@H](O)[C@@H]2OC(C)=O)[C@]4(C)O,inactive,inactive,–,–
O=C(O)c1cn(C2CC2)c2cc(N3C[C@@H]4C[C@H]3CN4)c(F)cc2c1=O,inactive,inactive,–,–
C=CC(C)(C)c1[nH]c2cc3c(cc2c1CC1NC(=O)C2=CCCN2C1=O)C=CC(C)(C)O3 (centres undefined),inactive,inactive,–,–
C=C1C(=O)O[C@@H]2[C@H]1CCC(C)=C1CCC(=O)O[C@]12C,inactive,inactive,–,–
CC1(C)CC[C@]2(C(=O)O[C@@H]3O[C@H](CO)[C@@H](O)[C@H](O)[C@H]3O)CC[C@]3(C)C(=CCC4[C@@]5(C)C[C@@H](O)[C@H](O)C(C)(C)C5CC[C@]43C)C2[C@@H]1O (some centres undefined),inactive,inactive,–,–
C/C1=C\CC[C@H](C)CCO[C@@H]2O[C@H](CO[C@@H]3OC[C@](O)(COC1=O)[C@H]3O)[C@@H](O)[C@H](O)[C@H]2O,inactive,inactive,–,–
CC1(C)CC[C@]2(C(=O)O)CC[C@]3(C)C(=CCC4[C@@]5(C)CC[C@H](O[C@@H]6O[C@H](CO)[C@@H](O)[C@H](O)[C@H]6O[C@@H]6O[C@H](CO)[C@@H](O)[C@H](O)[C@H]6O)[C@@](C)(CO)C5CC[C@]43C)[C@@H]2C1 (some centres undefined),inactive,inactive,–,–
COC(=O)[C@@H](O)[C@H]1[C@@]2(C)CC3(O)[C@@H](C(=O)[C@H]2O)[C@]24O[C@]25CC(=O)O[C@@H](c2ccoc2)[C@]5(C)CCC4[C@]13C (some centres undefined),inactive,inactive,–,–
O=c1[nH]ccc2cc(OC3CCNCC3)ccc12,inactive,inactive,–,–
NC(=O)c1cccc(-c2cc(OC(=O)NC3CCCCC3)ccc2O)c1,inactive,inactive,–,–
Cc1ccc(S(=O)(=O)n2ccc(-c3c(-c4ccc(Cl)cc4)noc3C)n2)cc1,inactive,inactive,–,–
C[C@H]1O[C@@H](O[C@H]2CC[C@@]3(C)C(CC[C@]4(C)C3CC=C3C5CC(C)(C)CC[C@]5(C(=O)O)CC[C@]34C(=O)O)C2(C)C)[C@H](O)[C@@H](O)[C@@H]1O (some centres undefined),inactive,inactive,–,–
C[C@]12C=C[C@@]3(CCC4[C@](C)(CO)CCC[C@@]4(C)C3CC1)C2 (some centres undefined),22.4 µM (active),inactive,–,–
Cc1cc(C(=O)Nc2cccc(C(=O)Nc3cccc(C(F)(F)F)c3)c2)on1,inactive,inactive,–,–
CC1OC(OC2C(OC3C(O[C@H]4CC[C@@]5(C)C(CC[C@]6(C)C5C(=O)C=C5C7CC(C)(C)CC(O)[C@]7(C)CC[C@]56C)C4(C)C)OC(C(=O)O)C(O)C3O)OCC(O)C2O)C(O)C(O)C1O (some centres undefined),inactive,inactive,–,–
CC(=O)N[C@H]1[C@H](O[C@H]2CC[C@@]3(C)C(CC[C@]4(C)C3CC=C3C5CC(C)(C)CC[C@]5(C(=O)O)[C@H](O)C[C@]34C)C2(C)C)O[C@H](CO[C@@H]2OC[C@H](O)[C@H](O)[C@H]2O[C@@H]2OC[C@@H](O)[C@H](O)[C@H]2O)[C@@H](O)[C@@H]1O (some centres undefined),inactive,inactive,–,–
Cc1c[nH]c2nccc(Oc3c(F)cc(Nc4cc(Cl)nc(N)n4)cc3F)c12,inactive,inactive,–,–
COC(=O)C1=CO[C@@H](O[C@@H]2O[C@H](CO)[C@@H](O)[C@H](O)[C@H]2O)[C@@H]2C(COC(C)=O)=C[C@H](O)[C@H]12,inactive,inactive,–,–
CC(C)=CCC[C@](C)(O[C@@H]1O[C@H](CO)[C@@H](O)[C@H](O)[C@H]1O)[C@H]1CC[C@]2(C)[C@@H]1[C@H](O)CC1[C@@]3(C)CC[C@H](O)C(C)(C)C3[C@@H](O[C@@H]3O[C@H](CO)[C@@H](O)[C@H](O)[C@H]3O[C@@H]3OC[C@@H](O)[C@H](O)[C@H]3O)C[C@]12C (some centres undefined),inactive,inactive,–,–
C=CC1(C)C=C2CCC3C(C)(C)C(O[C@@H]4O[C@@H](CO)[C@H](O)[C@H]4O)CCC3(C)C2CC1O[C@@H]1O[C@H](C)[C@H](O)[C@H](O)[C@H]1O (some centres undefined),inactive,inactive,–,–

Compound,Potency [1],Potency [2],"activity change, negative = inhibition [1]","activity change, negative = inhibition [2]"
Cc1cc(N(C)C)ccc1-c1nc2ccc(-c3nc4ccc(N5CCN(C)CC5)cc4[nH]3)cc2[nH]1,inactive,inactive,–,–
O=C(O)c1cc2cccc([N+](=O)[O-])c2[nH]1,inactive,inactive,–,–
O=C(/C=C/c1ccc(O)cc1)OC1[C@H](O)CC(O)(C(=O)O)C[C@H]1O (some centres undefined),inactive,inactive,–,–
C[C@@H]1O[C@@H](O[C@H]2[C@H](OC(=O)[C@]34CCC(C)(C)C[C@H]3C3=CCC5[C@@]6(C)C[C@H](O)[C@H](O[C@@H]7O[C@H](CO)[C@@H](O)[C@H](O)[C@H]7O)[C@@](C)(CO)C6[C@H](O)C[C@@]5(C)[C@]3(C)C[C@H]4O)OC[C@H](O)[C@@H]2O)[C@H](O)[C@H](O)[C@H]1O[C@@H]1OC[C@@H](O)[C@H](O[C@H]2OC[C@](O)(CO)[C@H]2O)[C@H]1O (some centres undefined),–,–,7.01% [at 19.1 µM],18.3% [at 10.7 µM]
CCOC(=O)C(CCc1ccccc1)NC(C)C(=O)N1C(=O)N(C)CC1C(=O)O (centres undefined),inactive,inactive,–,–
CS(=O)(=O)N(CC(=O)NCC1CC1)c1cc(C(F)(F)F)ccc1Cl,inactive,inactive,–,–
CC1CCC2(C=O)C(CO)=CCCC2C1(C)CC(=O)O (centres undefined),11.2 µM (active),12.6 µM (active),–,–
CC1=CCC(C(C)(C)O[C@@H]2O[C@H](CO[C@@H]3O[C@@H](C)[C@H](O)[C@@H](O)[C@H]3O)[C@@H](O)[C@H](O)[C@H]2O)CC1 (some centres undefined),inactive,inactive,–,–
C[C@@H]1C[C@H]2O[C@@H]2/C=C\C=C\C(=O)Cc2c(Cl)c(O)cc(O)c2C(=O)O1,inactive,inactive,–,–
C=C(C)[C@@H]1CC[C@]2(C)CC[C@]3(C)[C@H](CC[C@@H]4[C@@]5(C)CC[C@@H](O)C(C)(C)[C@@H]5CC[C@]43C)[C@@H]12,inactive,inactive,–,–
C[C@@H]1CC[C@]2(C(=O)O[C@@H]3O[C@H](CO)[C@@H](O)[C@H](O)[C@H]3O)CC[C@]3(C)C(=CCC4[C@@]5(C)C[C@@H](O)[C@H](O)[C@@](C)(C(=O)O[C@H]6[C@H](O)C[C@@]7(C)C(CC[C@]8(C)C7CC=C7[C@H]9[C@](C(=O)O[C@@H]%10O[C@H](CO)[C@@H](O)[C@H](O)[C@H]%10O)(CC[C@@H](C)[C@@]9(C)O)CC[C@]78C)[C@@]6(CO)C(=O)O)C5CC[C@]43C)[C@@H]2[C@]1(C)O (some centres undefined),–,–,-16.4% [at 19.1 µM],-25.7% [at 10.7 µM]
COC(=O)C[C@H]1C(C)(C)[C@H](OC(=O)C(C)C)[C@@]2(O)C(=O)[C@]1(C)C1CC[C@]3(C)C(CC(=O)O[C@H]3c3ccoc3)[C@]13O[C@@H]32 (some centres undefined),inactive,inactive,–,–
CCCCNc1ccc(-c2ccc(CN3CCOCC3)cn2)c(NC2CCC(O)CC2)c1 (centres undefined),inactive,inactive,–,–
COc1cc2occc2c(O[C@@H]2O[C@H](CO)[C@@H](O)[C@H](O)[C@H]2O)c1CCC(=O)O,inactive,inactive,–,–
COc1cc(O)cc(C)c1C(=O)O[C@@H]1[C@H](O)[C@@H](CO)O[C@H]1n1ccc(=O)[nH]c1=O,inactive,inactive,–,–
C=CC(=O)Nc1cc(Nc2nccc(-c3c[nH]c4ccccc34)n2)c(OC)cc1N(C)CCN(C)C,inactive,inactive,–,–
CNC(=O)c1ccccc1Nc1nc(Nc2ccc3c(c2OC)CCCC(N2CCN(CCO)CC2)C3)ncc1Cl (centres undefined),inactive,inactive,–,–
O=C(O)CCCCCC[C@H]1C(=O)NC(=O)N1CC[C@@H](O)C1CCCCC1,inactive,inactive,–,–
C[C@H](Nc1ncnc2nc[nH]c12)c1cc2ccc(F)cc2nc1-c1ccccn1,inactive,inactive,–,–
CC1OC(OC2CCC3(C)C(CCC4(C)C3CC=C3C5CC(C)(C)CCC5(C(=O)OC5OC(CO)C(O)C(O)C5O)CCC34C(=O)O)C2(C)C)C(O)C(O)C1O (centres undefined),inactive,inactive,–,–
C[C@@H]1C(=O)O[C@H]2[C@@H](O)C34[C@H]5C[C@@H](C(C)(C)C)C36[C@@H](OC(=O)[C@@H]6O)O[C@@]4(C(=O)O5)[C@@]12O (some centres undefined),inactive,inactive,–,–
C[C@H]1[C@H](O)O[C@@H]2O[C@@]3(C)CC[C@H]4[C@H](C)CC[C@@H]1[C@@]24OO3,inactive,inactive,–,–
O=C(O)Cc1cn(C2OCC(O)C(O)C2O[C@@H]2O[C@H](CO)[C@@H](O)[C@H](O)[C@H]2O)c2ccccc12 (some centres undefined),inactive,inactive,–,–
COc1ccc(-c2cnc(-c3cccc4c3-c3ccccc3C4=O)o2)cc1,inactive,inactive,–,–
OC/C=C/c1ccc(O[C@@H]2O[C@H](CO)[C@@H](O)[C@H](O)[C@H]2O)cc1,inactive,inactive,–,–
C[C@@H]1O[C@@H](O[C@H]2[C@H](O[C@H]3[C@H](O[C@H]4CC[C@@]5(C)C(CC[C@]6(C)C5CC=C5[C@@H]7CC(C)(C)CC[C@]7(C(=O)O[C@@H]7O[C@H](CO)[C@@H](O[C@@H]8O[C@@H](C)[C@H](O)[C@@H](O)[C@H]8O)[C@H](O)[C@H]7O)CC[C@]56C)C4(C)C)OC[C@H](O)[C@@H]3O)O[C@H](CO)[C@@H](O)[C@@H]2O)[C@H](O)[C@H](O)[C@H]1O (some centres undefined),–,–,6.71% [at 19.1 µM],35.2% [at 10.7 µM]
